Compound activity as filed in PubChem.
JMJD2A Tudor – blocks the human JMJD2A Tudor domain | AID 504339 | AlphaScreen JMJD2A-Tudor / H3K4me3 peptide binding | Potency, µM (titrated, usually from 114 µM), inactives show at the highest dose activity change, negative = inhibition, usual class: inhibitors | O75164 | 390,000 tested, 4.4% active; note: potency is the fitted concentration of half-maximal effect; % is set by controls: 0 for no effect and ±100 for the full control effect; nearly all actives have a fitted effect of over 50% in size
HP1b binding inh – HP1-beta chromodomain-methylated histone interaction inhibition; P83916; AlphaScreen HP1-beta / biotin-H3K9me3 peptide binding; Potency, µM (doses to about 114 µM), for the others: at the highest dose activity change, negative = inhibition, usual class: inhibitors; 390,000 tested, 0.56% active; note: potency is the fitted concentration of half-maximal effect; nearly all actives have a fitted effect of over 70% in size
Target sequence (P83916 whole entry, looked up): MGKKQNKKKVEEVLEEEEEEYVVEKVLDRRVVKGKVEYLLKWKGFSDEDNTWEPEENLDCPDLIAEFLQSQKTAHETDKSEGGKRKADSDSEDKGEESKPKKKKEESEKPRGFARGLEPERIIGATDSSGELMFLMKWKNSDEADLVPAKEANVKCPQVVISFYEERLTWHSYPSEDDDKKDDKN
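Compound inhibition of the preformed complex between 50 nM HP1-beta and 50 nM biotinylated H3K9me3 peptide was read by AlphaScreen. Buffer was PBS pH 7.4 with 0.01% Tween-20. Incubations ran 30 min at room temperature, with 10 ug/mL donor/acceptor beads.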
BAZ2B block – BAZ2B (human) inhibition; AlphaScreen BAZ2B-H3K14Ac peptide displacement; Potency, µM (titrated, usually from 114 µM), for the others: at the highest dose activity change, negative = inhibition, actives largely listed as inhibitors; 360,000 tested, 4.4% active; AID 504333; Q9UIF8; note: potency is the fitted concentration of half-maximal effect; % is set by controls: 0 for no effect and ±100 for the full control effect; nearly all actives have a fitted effect of over 60% in size
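BAZ2B (50 nM) with biotin-H3(5-23)K14Ac peptide (50 nM) in PBS pH 7.4, 0.01% Tween-20, preformed 30 min, then compound 30 min at room temperature; top concentration 110uM. AlphaScreen streptavidin donor/nickel chelate acceptor beads (10 ug/mL final), 20 min dark, signal read.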
Sfp PPTase inh – blocks B. subtilis Sfp PPTase activity; Q9F4F7; Biochemical Sfp PPTase activity, qHTS; Potency, µM, for the others: largest response in the series, negative = inhibition, usual class: inhibitors; 310,000 tested, 3.5% active; AID 1490;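 note: the enzyme is Sfp with the accession as filed and its product quenches rhodamine fluorescence; potency is the fitted concentration of half-maximal effect; 0% = enzyme reaction without inhibitor and -100% = no enzyme wells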
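Compounds were incubated with enzyme (final 15 nM) for 15 min at room temperature before substrate addition started the reaction. Fluorescence at 525 nm excitation, 598 nm emission was recorded immediately and after 30 minutes.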
G9a inh-1 – G9a (human) methyltransferase inhibition | 350,000 tested, 8.8% active | Potency, µM (highest dose often 102 µM), for inactives: at the top dose activity, negative = inhibition, most hits filed as inhibitors | G9a H3K9 monomethylation, AlphaScreen, 2 h | Q96KQ7; note: potency is the fitted concentration of half-maximal effect; % is set by controls: 0 for no effect and ±100 for the full control effect; nearly all actives have a fitted effect of over 75% in size
Target sequence (Q96KQ7 913-1193 limits assumed): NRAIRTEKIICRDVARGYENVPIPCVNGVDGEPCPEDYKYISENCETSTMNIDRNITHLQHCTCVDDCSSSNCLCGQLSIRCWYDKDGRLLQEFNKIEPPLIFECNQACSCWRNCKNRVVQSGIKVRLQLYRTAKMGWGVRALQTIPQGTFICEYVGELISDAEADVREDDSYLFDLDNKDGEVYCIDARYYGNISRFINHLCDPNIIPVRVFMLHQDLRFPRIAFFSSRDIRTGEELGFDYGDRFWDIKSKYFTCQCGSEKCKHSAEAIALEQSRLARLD
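Using a bead-based AlphaScreen, monomethylated H3K9 product from 2 h room-temperature reactions (G9a 20 nM, peptide 500 nM, SAM 20 uM) was detected with 0.5 ug/mL rabbit anti-H3K9me1 antibody.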
L3MBTL1 inh – inhibitors of human L3MBTL1; Q9Y468; AlphaScreen L3MBTL1–H3K9me1 peptide binding; Potency, µM (series often up to 57.1 µM), for the others: at the highest dose activity, negative = inhibition, most hits filed as inhibitors; 230,000 tested, 0.66% active; note: potency is the fitted concentration of half-maximal effect; % is set by controls: 0 for no effect and ±100 for the full control effect; nearly all actives have a fitted effect of over 60% in size
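Displacement of a biotinylated histone H3(1-15) peptide monomethylated at Lys9 (75 nM) from L3MBTL1 (50 nM) was measured by AlphaScreen after a 30 min room-temperature compound incubation; cefsulodin titration served as intraplate control.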
G9a inh-2 – confirmation of human histone methyltransferase G9a inhibitors; G9a H3K9 monomethylation, AlphaScreen, 2 h; 370 tested, 89% active; shares compounds with JMJD2A Tudor; Potency, µM, actives largely listed as inhibitors; note: potency is the fitted concentration of half-maximal effect; nearly all actives have a fitted effect of over 65% in size
RGS4 confirm – confirmation of human RGS4 inhibitors. shares compounds with JMJD2A Tudor. RGS4 GAP activity, Transcreener GDP fluorescence polarization. Potency, µM, usual class: inhibitors. 25 tested, 80% active
Target sequence (P49798 whole entry, looked up): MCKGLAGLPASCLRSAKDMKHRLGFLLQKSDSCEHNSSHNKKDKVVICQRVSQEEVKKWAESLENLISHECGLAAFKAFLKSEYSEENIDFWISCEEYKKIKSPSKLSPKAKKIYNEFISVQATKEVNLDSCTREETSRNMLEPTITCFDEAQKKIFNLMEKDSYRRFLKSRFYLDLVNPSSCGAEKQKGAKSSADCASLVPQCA
Starred values were filed as active, the others as inactive; ? = inconclusive; nt = not tested or not shown; [ ] = dose if it differs, or a comment. This is a sample that favours compounds with a hit; in the whole collection about 12% have one here. Calls come from the whole dose curve; as a rule, active = well fitted curve in the direction sought with a large enough effect; inconclusive = small, poorly fitted or top-dose-only effect, or another doubt; inactive = no such curve, though single readings can be large; an effect the other way counts as inactive or inconclusive.

SMILES | JMJD2A Tudor | HP1b binding inh | BAZ2B block | Sfp PPTase inh | G9a inh-1 | L3MBTL1 inh | G9a inh-2 | others
COc1ccc(-c2nc(O)c3cnccn23)cc1 | -14% | 17% | -22% | -1% | ? | 10% | nt
CC(=O)NC(CC(=O)NCCc1ccccc1)c1ccccc1 (stereo not drawn) | -10% | 22% | -1% | 10% | 6% | nt | nt
Cc1cn2c(=O)cc(COc3cccc(NC(=O)c4ccc(C(C)(C)C)cc4)c3)nc2s1 | -24% | 16% | -35% | nt | 0.79µM* | nt | ?
COc1ccc(N(CC(=O)Nc2ccc(Cc3ccncc3)cc2)S(=O)(=O)c2ccccc2)cc1 | -29% | 34% | -5% | 1% | -5% | nt | nt
CCN1CCOC(=O)C1CC(=O)Nc1cc(Cl)ccc1C (stereo not drawn) | -15% | 16% | -22% | nt | 0.71µM* | nt | 6.3*
CC(C)C(=O)N1CCN(c2ccccc2NC(=S)NC(=O)Cc2ccccc2)CC1 | -10% | 40% | nt | nt | nt | nt | nt
O=C(CSc1ncn(-c2ccccc2)n1)Nc1nc2ccccc2s1 | 45µM* | -6% | -5% | ? | ? | nt | 3.6*
CCN(CC)c1ccc(NC(=O)c2cncc(Br)c2)cc1 | 50µM* | ? | 35µM* | -15% | ? | -13% | 3.5*
CC(C)Cc1nnc(NC(=O)c2ccc3c(c2)OCCO3)s1 | -22% | 25% | 23% | nt | -11%[12.7 µM] | 36% | nt
COc1ccc(Cl)cc1S(=O)(=O)NCc1ccncc1 | -5% | 46% | -5% | 11% | 56% | nt | nt
CCOC(=O)N1CCc2c(sc(NCc3ccc(OC)c(Br)c3)c2C(=O)Nc2cc(OC)ccc2OC)C1 | ? | ? | -31% | nt | 1.6µM* | nt | 1.8*
CCCCc1nn2c(=O)cc(COC(=O)c3cccc(NC(=O)c4cccc(Cl)c4)c3)nc2s1 | 4% | 19% | -3% | nt | 5%[12.7 µM] | nt | nt
Cc1ccccc1Nc1c(-c2c[nH]c3ccccc23)nc2ccccn12 | -17% | 10% | -30% | nt | -33%[59 µM] | nt | nt
CCc1nc(-c2cc(S(=O)(=O)N3CCN(c4ccccc4F)CC3)ccc2OC)no1 | -21% | 8% | -4% | nt | 6%[59 µM] | nt | nt
CC(=O)N1N=C(c2c(-c3ccccc3)c3cc(C)ccc3[nH]c2=O)CC1c1ccco1 (stereo not drawn) | ? | 6% | ? | ? | ? | -14% | nt
CSc1nc(-c2ccccc2)c(C#N)c(=O)[nH]1 | 4%[11.4 µM] | -18% | -13% | 23% | -33% | nt | nt
Cc1[nH]n(-c2ccccc2)c(=O)c1N=Nc1ccc(Cl)cc1 | ? | -14% | ? | ? | 9%[0.501 µM] | -21%[2.29 µM] | nt
Cc1ccc(CNC(=O)CSc2ncccn2)cc1 | -7% | 16% | -5% | 12% | ? | 34%[11.4 µM] | 22*
CCN(Cc1ccncc1)Cc1c(O)ccc2ccccc12 | 79µM* | ? | -29% | -3% | 1.4µM* | -12% | 0.36*
COc1ccc(NC(C)c2cc(Cl)ccc2O)cc1 (stereo not drawn) | 9%[11.4 µM] | 71µM* | 32µM* | -9% | ? | ? | ?
C=CCc1cccc(/C=N/n2c(C)nnc2C)c1O | ? | 8% | -28% | -4% | 31%[0.501 µM] | 4% | nt
Cc1ccc(C)c(OCCC(=O)Nc2ccc(S(=O)(=O)N3CCCC3)cc2)c1 | -20% | 25% | -18% | nt | 14%[2.33 µM] | -2% | nt
CCOC(=O)N1CCc2c(sc(NCc3cccc(F)c3)c2C(=O)Nc2ccc(OCC)cc2)C1 | ? | -13% | ? | nt | 2µM* | nt | 3.6*
Cc1cc(C)cc(NC(=O)Cc2ccc(-n3cccc3)cc2)c1 | 11%[57.1 µM] | 28% | -9% | 4% | 20% | -13% | nt
Cc1cc(C)cc(C(=O)Nc2ccc(N3CCCC3)cc2)c1 | ? | -13% | ? | 50µM* | -127% | -6%[2.29 µM] | 0.71*
SMILES | JMJD2A Tudor | HP1b binding inh | BAZ2B block | Sfp PPTase inh | G9a inh-1 | L3MBTL1 inh | G9a inh-2 | others
O=C1CC(c2ccccc2)n2nc(N3C(=O)c4ccccc4C3=O)nc2N1 (stereo not drawn) | -8% | 29% | 3% | 5% | -9%[59 µM] | 6% | nt
Oc1ccc2ccccc2c1CN1CCOCC1 | ? | ? | -35% | -2% | 0.35µM* | -17% | 0.8*
CN(c1ccc(C(=O)COC(=O)C2CC2)cc1)S(C)(=O)=O | 1% | 31% | nt | nt | nt | 8% | nt
CCOc1ccc(NC(=O)c2c(NCc3cccnc3)sc3c2CCC(C)C3)cc1 (stereo not drawn) | 16µM* | -1% | ? | nt | 2.2µM* | nt | 1.3*
Cc1ccc(-c2nc3cccc(C)n3c2Nc2ccc(F)cc2)o1 | 56µM* | ? | nt | nt | nt | nt | nt | RGS4 confirm=19*
CCOC(=O)N1CCc2c(sc(NCc3sccc3C)c2C(=O)Nc2cc(OC)ccc2OC)C1 | 11µM* | ? | ? | nt | 2.8µM* | nt | 5.8*
CC(C)C1Oc2ccccc2N(CC(=O)N(Cc2ccccn2)CC2CCCO2)C1=O (stereo not drawn) | -2% | 24% | 7% | 1% | 4% | 0% | nt
Cc1nn(-c2ccccn2)c2c1C(=O)C(Br)CC2 (stereo not drawn) | 13µM* | ? | nt | 4µM* | 1.3µM* | nt | 0.25*
COC(=O)c1ccccc1NC(=O)CSc1nc2sc3c(c2c(=O)[nH]1)CCCC3 | 56µM* | ? | ? | nt | ? | nt | 4.1*
CC(C)C(=O)Nc1ccc(N2CCCC2)cc1 | ? | 3% | -38% | 79µM* | ? | nt | 1*
CN(C)c1cccc(C(=O)Nc2cccc(F)c2)c1 | -35% | 14% | ? | -14% | ? | -3% | 7.1*
COC(=O)c1ccc(NC(=O)CCN2C(=O)NC(C)(C)C2=O)cc1 | 9% | 36% | 12% | nt | 27%[2.33 µM] | 2% | nt
Cc1ccc(NC2CCCN(C(=O)c3cn4cc(Cl)ccc4n3)C2)cc1C (stereo not drawn) | 1% | 24% | ? | 0% | ? | nt | 32*
CN(C)CCCN(C(=O)COc1ccccc1)c1nc2ccc(F)cc2s1 | -10% | 31% | nt | -10% | ? | nt | nt
COc1cc(OC)c(C(=O)CCCN2CCCC2)c(OC)c1 | -6% | 21% | 8% | 17% | ? | ? | 9.6*
O=C(Nc1ccc(N2CCCCCC2)cc1)c1ccccc1Cl | 32µM* | 35µM* | 28µM* | -10% | 2.5µM* | ? | 7.1*
CCN(CC)c1ccc(NC(=O)Nc2ccc(C(C)=O)cc2)cc1 | -32%[57.1 µM] | -7% | -26% | -17% | 1.4µM* | -1% | 0.32*
O=C(COC(=O)c1ccccc1SCC(=O)N1CCCC1)NCc1ccccc1 | -3% | 30% | 14% | nt | -36% | -3% | nt
